Screens: PubChem BioAssay, National Center for Advancing Translational Sciences (NCATS)
MCF10A rereplic: A quantitative high throughput screen for small molecules that induce DNA re-replication in MCF 10a normal breast cells; Potency, µM (doses to about 46.1 µM), without a hit: at the top dose activity, positive = re-replication, usual class: activators; AID 624296, 2012; actives 2.9% (n = 350,000); MCF 10A DNA re-replication, Hoechst nuclear intensity, 48 h; note: potency is the fitted concentration of half-maximal effect; % of control where 0% means no effect; nearly all actives have a fitted effect of over 50% in size
KB-3-1 tox: qHTS assay for MDR1-selective chemotherapeutics: Primary screen using the parental adenocarcinoma cell KB-3-1. KB-3-1 viability, CellTiter-Glo ATP luminescence, 72 h. Potency, µM (highest dose often 46.1 µM), hits mostly cytotoxic. actives 1.4% (n = 400,000). AID 1347075, 2019; note: potency is the fitted concentration of half-maximal effect; % is set by controls: 0 for no effect and ±100 for the full control effect; nearly all actives have a fitted effect of over 60% in size
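72 h, 37 °C compound treatment of KB-3-1 parental cells; CellTiter-Glo added, 10 min, luminescence read. Data corrected against DMSO-only plates and normalized before curve fitting.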
IL1B secr inh: qHTS for Inhibitors of Inflammasome Signaling: IL-1-beta AlphaLISA Primary Screen. THP-1 LPS/ATP IL-1B secretion, AlphaLISA, 16 h; stronger effect = lower value. activity change, % at 57.5 µM. actives 4.7% (n = 360,000). AID 743279, 2014; in the data active = activity change below about -50%; inconclusive = mostly about -30% to -49%; note: % is set by controls: 0 for no effect and ±100 for the full control effect
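Secreted IL-1B measured by AlphaLISA bead assay after 16 h compound exposure of THP-1 cells; compounds (final up to 57.5 uM) added 1 h before LPS (250 ng/mL) and ATP (1.25 mM) stimulation; lower signal means less secretion.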
SW480 rereplic: A quantitative high throughput screen for small molecules that induce DNA re-replication in SW480 colon adenocarcinoma cells; SW480 DNA re-replication, Hoechst DNA content imaging, 48 h; Potency, µM (doses to about 46.1 µM), for the others: at the top dose re-replication activation, actives largely listed as activators; actives 1.8% (n = 340,000); note: potency is the fitted concentration of half-maximal effect; % of control where 0% means no effect; nearly all actives have a fitted effect of over 55% in size
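Hoechst fluorescence of nuclei (405 nm excitation, 500-530 nm emission) measured by plate-scanning imager after 48 hr compound exposure at 37 C; re-replication scored as increased number of nuclei with elevated intensity.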
KB-V1 MDR tox: qHTS assay for MDR1-selective chemotherapeutics: Primary screen using the drug-selected MDR subline cells KB-V1. actives 3.4% (n = 400,000). KB-V1 MDR cells viability, CellTiter-Glo, 72 h. Potency, µM (doses to about 46.1 µM), hits mostly cytotoxic; note: potency is the fitted concentration of half-maximal effect; % is set by controls: 0 for no effect and ±100 for the full control effect; nearly all actives have a fitted effect of over 60% in size
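KB-V1 MDR subline cells in DMEM (phenol-red free, 10% FBS) exposed to compounds in qHTS concentration series for 72 h at 37 degrees C. Viability read by CellTiter-Glo luminescence; concentration-effect curves fitted after normalization and correction.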
* hit, by the source's call; i = inactive; ? = inconclusive; . = not tested or not shown; [ ] = remark or other dose. An excerpt weighted towards active compounds, which were near 9.9% of everything screened. Unless noted, calls come from the whole dose curve; as a rule, active = well fitted curve in the direction sought with a large enough effect; inconclusive = small, poorly fitted or top-dose-only effect, or another doubt; inactive = no such curve, though single readings can be large; an effect the other way counts as inactive or inconclusive.

SMILES	MCF10A rereplic	KB-3-1 tox	IL1B secr inh	SW480 rereplic	KB-V1 MDR tox
CCN(CC)c1ccc(C(=O)N/N=C(\C)c2cccnc2)cc1	20%	i	-3	-4%	?
COCCN(Cc1ccccc1)C(=S)Nc1ccc(OC(F)F)cc1	6%	i	-29	-4%	?
CCOc1ccccc1-n1c(SCC(=O)N2CCCc3ccccc32)nnc1-c1cccnc1	?	i	-12	-73%	7.3µM*
CC(C)Nc1nc(NCCO)nc2ccccc12	.	i	88	.	i
COCCNc1nc2sc3c(c2c(=O)n1Cc1ccco1)CCCCC3	8.2µM*	i	12	-9%	i
Cc1ccc(NC(=S)/N=C(\N)Nc2nc(C)c3cc(C)ccc3n2)c(C)c1	?	i	-17	-16%	?
COc1ccc(-c2nn(-c3ccccc3)cc2/C=N/N2C(=O)CSC2=S)cc1	?	?	-106*	?	?
CCN1CCN(S(=O)(=O)c2ccc(Cl)c(C(=O)Nc3ccccc3N3CCCCC3)c2)CC1	?	?	-73*	?	i
COc1ccc(C(=O)NCc2nnc(SCC(=O)N3CCCC3)o2)cc1OC	-5%	.	-55*	4%	.
O=C(c1cc(-c2ccc(O)cc2)on1)N1CCN(c2ccc(F)cc2)CC1	-2%	?	-21	-10%	i
COc1ccc(OCC(O)CNC(=O)c2c(-c3ccccc3)noc2C)cc1 (centres undefined)	0%	i	0	1%	i
CCOC(=O)c1nc(Nc2ccc(Nc3ccccc3)cc2)c2ccccc2n1	?	?	-65*	-4%	?
COc1ccc(C2(O)CCN(Cc3nnnn3Cc3ccc(C)cc3)CC2)cc1	21µM*	i	-7	?	i
O=C(c1ccc(OC2CCN(C/C=C/c3ccc(F)cc3)CC2)cc1)N1CCCC1	18%	i	-71*	-4%	i
CCCCN(C)CCNC(=O)C1CCN(S(=O)(=O)c2cccc3nsnc23)CC1	-1%	i	19	-19%	i
Cc1ccc2nsnc2c1NC(=O)c1ccc([N+](=O)[O-])o1	21µM*	4.1µM*	-92*	2%	?
CC1CC(C)CN(C(=O)C(C)N2CCN(S(=O)(=O)c3ccc(Br)s3)CC2)C1 (centres undefined)	?	i	-59*	1%	i
COc1cc2c(cc1OC)C(c1c(Cl)cccc1Cl)=NCC2	.	21µM*	9	.	?
CCOc1ccc2nc3c(cc2c1)CN(CCCO)C(=NCCOC)S3	?	i	?	0%	i
COc1ccccc1N1CCN(/N=C/c2cc([N+](=O)[O-])ccc2Cl)CC1	0.58µM*	i	5	-79%	i
CCOC(=O)c1ccc(NC(=O)CCc2c(C)nc3nc[nH]n3c2=O)cc1	.	i	.	.	i
CCC(=O)c1ccc(OCC(=O)NC2(C#N)CCCCC2)cc1	-1%	i	-29	11%	?
COc1cccc(N2CCN(C(=O)c3cnn(C(C)(C)C)c3C3CCN(C(=O)OC(C)(C)C)CC3)CC2)c1	.	i	.	.	i
COC(=O)Nc1sc2c(c1C(N)=O)CCCC2	.	i	.	.	i
O=C(NC1CC1)C1CCN(C2CCN(C(=O)/C=C/c3ccc(F)cc3)CC2)CC1	?	i	0	-16%	i
SMILES	MCF10A rereplic	KB-3-1 tox	IL1B secr inh	SW480 rereplic	KB-V1 MDR tox
O=C(NCc1ccc(Cl)cc1)c1ccc(Cn2cc(C(F)(F)F)ccc2=O)cc1	18%	i	-5	-5%	16µM*
COc1ccc(CC(=O)Nc2nc3ccc(F)cc3s2)cc1S(=O)(=O)N1CCOCC1	29%	i	-59*	-7%[9.22 µM]	i
CCCCn1c(N)c(N(CC(C)C)C(=O)CCCn2c(=O)oc3ccccc32)c(=O)[nH]c1=O	-8%	i	23	-61%	i
Cc1cc(NC(=O)COC(=O)C(Nc2ccc(C(F)(F)F)cc2Cl)C(C)C)no1 (centres undefined)	21µM*	i	-13	23%	i
CCCCc1ccc(NC(=O)CSc2nc(=O)n(CCN(C)C)c3c2CCC3)cc1	?	?	-72*	?	i
CC(=NNC(=S)N(Cc1ccccn1)Cc1ccccn1)c1cnccn1	4.6µM*	?	104	?	13µM*
COc1cc(OC)c(OC)cc1/C=C1\CCC/C(=C\c2cc(OC)c(OC)cc2OC)C1=O	16µM*	?	-56*	?	?
CCOC(=O)C1CCN(CC(C)(C)NS(=O)(=O)c2ccc(C)cc2)CC1	0%	i	6	-5%	i
COc1ccc2c(C)cc(SCC#N)nc2c1	?	i	1	-1%	i
CCN(CC)CC(=O)Nc1cccc2c1C(=O)c1ccccc1C2=O	-3%	i	-11	-11%	i
COc1ccc(-c2nnc(SCc3csc(N)n3)n2C)cc1	-4%	i	0	-15%	i
O=C(CSc1nc2ccccc2c(=O)n1-c1ccc(F)cc1)NCc1ccco1	8%	i	0	-3%	12µM*
COc1ccc(CNC(=O)Cn2c(=O)cc(-c3ccccc3)c3c(C)nn(C)c32)cc1	.	i	.	.	i
O=C(/C=C/Nc1cccc(C(F)(F)F)c1)c1ccc(Oc2ncccn2)cc1	0%	i	4	-36%	21µM*
CN(C(=O)CSc1nc2ccc(NC(=O)COc3ccc(Cl)cc3)cc2s1)c1ccccc1	.	?	.	.	21µM*
S=C1Cc2ccccc2N1	?	5.8µM*	-101*	?	?
CCOC(=O)Cc1[nH]nc2c1C(C1C=CCCC1)C(C#N)=C(N)O2 (centres undefined)	?	i	-90*	16%	i
O=C(COC(=O)/C=C/C(=O)OCC(=O)NC12CC3CC(CC(C3)C1)C2)NC12CC3CC(CC(C3)C1)C2	5.2µM*	?	-93*	18µM*	i
Cc1ccc(CCNC(=O)CNC(=O)c2cccs2)cc1	-5%	?	1	-2%	i
CCN(CC)C(=O)c1cnn(-c2ccccc2)c1NC(=O)c1ccccc1F	9%	i	3	-2%	4.6µM*
Clc1ccc(OCc2nc3ccccc3n2Cc2ccccc2)c(Cl)c1	.	i	.	.	i
